# Measurements published in ChEMBL document CHEMBL1157539, “Thousands of chemical starting points for antimalarial lead identification” (Nature, 2010).
# Legend:
# Type in all cases: functional
# [1] = test system: Plasmodium falciparum; experiment: GSK_TCMDC: Inhibition of Plasmodium falciparum 3D7 in whole red blood cells, using parasite LDH activity as an index of growth. Test compounds present at 2uM
# [2] = test system: Plasmodium falciparum; experiment: GSK_TCMDC: Inhibition of Plasmodium falciparum Dd2 in whole red blood cells, using parasite LDH activity as an index of growth. Test compounds present at 2uM
# [3] = test system: HepG2; experiment: GSK_TCMDC: Percent inhibition of human HepG2 cell line. Test compounds present at 10uM.
SMILES,Inhibition [1],Inhibition [2],Inhibition [3]
Cc1ccc(N2C(N)=NC(N)=NC2(C)C)cc1.Cl,96%,20%,43%
Cl.O=C(Nc1ccnc2ccccc12)NC1CCN(Cc2ccccc2)CC1,96%,43%,18%
COc1ccc(O)cc1/C=N/Nc1ccnc2cc(Cl)ccc12,100%,92%,0%
CCN(CC)c1ccc2nc(N)nc(N)c2c1Cl.Cl,92%,1%,62%
CN(C)CCOc1ccc2c(c1)CN(C)CC2c1ccccc1.Cl (stereo unspecified),91%,0%,15%
Cc1cccc(-c2cccc3c(NC(=O)N4CCc5cc6nccc(N7CCN8CCC[C@H]8C7)c6cc54)cccc23)n1.Cl,94%,68%,14%
COc1ccc(S(=O)(=O)N2CCCc3ccc(Br)cc32)cc1N1CCN(C(=O)C(Cl)(Cl)Cl)CC1,97%,93%,23%
CCCCCN1CCCC1CNS(=O)(=O)c1ccc(C(=O)Nc2ccc(C(F)(F)F)cc2)cc1.O=C(O)C(F)(F)F (stereo unspecified),87%,0%,19%
COC(=O)[C@@H](NC(=O)[C@H](CC(C)C)Nc1ccc(C#N)c2ccccc12)c1ccc(O)cc1.O=C(O)C(F)(F)F,98%,87%,4%
COc1cc2nc(N3CC(C)N(C(=O)Cc4ccc(-c5ccccc5)cc4)C(C)C3)nc(N)c2cc1OC (stereo unspecified),100%,12%,26%
CC(C)C[C@@H](/C=N/N1CCNC1=O)NC(=O)[C@H](CC(C)C)NC(=O)c1ccc(OCCN2CCOCC2)cc1,97%,89%,21%
O=C(Nc1ccc(-c2ccccc2)cc1)Nc1cccc(Cn2nc(Cl)c(N3CCNCC3)cc2=O)c1.O=C(O)C(F)(F)F,100%,79%,15%
Cc1cc(=NN=Cc2cccc(Cl)c2)c2ccc(F)cc2[nH]1,100%,98%,0%
CC(C)Nc1ccc(Nc2ccnc3cc4ccccc4cc23)cc1,100%,81%,37%
CC(C)(C)c1cc(C(=O)N2CCN(c3nccnc3C#N)CC2)n(Cc2ccccc2)n1,100%,93%,0%
CCc1c[nH]c2c(N3CCCCS3(=O)=O)cc(C(=O)N[C@@H](Cc3ccccc3)[C@H](O)CNCc3cccc(OC)c3)cc12.O=CO,86%,91%,0%
Cc1cc(F)ccc1Nc1nc(N(C)c2ccccc2)c2cc(OCCCN(C)C)ccc2n1,100%,49%,31%
Cc1ccc(C2CCN(CCCCNC(=O)c3ccc(-c4ccc(C(F)(F)F)cc4)cc3)CC2)c(O)c1,100%,49%,92%
CN1CCC(N2CCN(Cc3cccc(-c4cccc(-c5nc6ccccc6[nH]5)c4)c3)CC2)CC1.O=C(O)C(F)(F)F,100%,100%,19%
COc1ccc(C=NNc2ccnc3cc(F)c(C)cc23)c2ccccc12,100%,85%,0%
CN(C)C1CCN(Cc2ccc(N3CCN(Cc4cccc5[nH]ccc45)CC3)nc2)CC1,80%,17%,11%
COc1cccc(CNC(=O)c2cc(CNCc3ccccc3)ccc2-c2cccc(CNCc3ccc(-c4ccccc4)cc3)c2)c1.O=C(O)C(F)(F)F,95%,15%,22%
O=C(Cc1cccc(OCCCN(Cc2cccc(C(F)(F)F)c2Cl)CC(c2ccccc2)c2ccccc2)c1)NCc1ccco1,94%,84%,2%
COc1ccc2nccc([C@@H](O)CN3CCC(NCc4ccc5c(c4)NC(=O)CO5)CC3)c2c1.Cl,99%,6%,1%
O=C(NCCN1CCN(S(=O)(=O)c2ccc(OC3CCNCC3)c(Br)c2)CC1)c1ccc(Cl)c(Cl)c1.O=C(O)C(F)(F)F,89%,0%,1%
CCCc1ccccc1Nc1nc(C)cc(N(CC)CCCN2CCCCC2)n1.O=C(O)C(F)(F)F,98%,49%,27%
Cc1nnnn1-c1ccc(C(=O)N2CCC3(CC2)CN(Cc2ccc(Cl)c(Cl)c2)C(=O)O3)cc1,100%,99%,2%
